The OligoGym collection

These sequences were tested against TGFB1I1 (assay: pooled miR-30 sensor sort-seq; sequence = guide strand). Details: shRNA.
Note: reference of the scale not given here.

Sequence	sensor-assay potency score (higher = more potent)
TGAGACATGATTTCATCTGTGA	0.918
TTCCTGAAGCAACCGATCTAGC	-0.825
TTGTGGAGCTCACCACCGGTGG	-1.9
TTTGTGGAGCTCACCACCGGTG	-1.15
TTTTCTTATCTTCAGACTGGTC	-0.967
ATTTGTGGAGCTCACCACCGGT	-0.966
TCATCTGTGATGTTGAACTGAG	-0.542
TTAAGTTCCTGAAGCAACCGAT	-0.211
TCTTTTCTTATCTTCAGACTGG	-0.149
TTGTCTGTGTGCAATCCACTTT	0.0751

The sequences below were run against THNSL1 in the same assay as above. Details: shRNA.

Sequence	sensor-assay potency score (higher = more potent)
TTGCTCATTACCAACATCCTGT	0.41
TTCTTTAATCTTTAAAGCCTGC	-0.791
TATGACACAACAACCTAGTTTC	-0.543
TATAATTGCAACTTGGTGGGAT	0.997
TATACTAGAAAAACATTTCTGT	0.647
TATCCTTTGCTTATCATTCTTA	0.234
TTGAGAATATCTATTGACGGTG	-0.169
TATAGGTGGAGTTAATAGCTGC	-0.591
TATCTGTGCTCTTTCTACGTAG	-0.49
TTTGTCTCCAACAAGAGAGTGG	-0.0448
ATCTAGTAGAGGTACATCCAGG	-1.3
TTTGAGAATATCTATTGACGGT	-0.0842

The sequences below were run against THOC7 in the same assay as above. Details: shRNA.

Sequence	sensor-assay potency score (higher = more potent)
TATGCTACATTCTATTTCCTTG	-0.777
TTTTCGTATTCGTTTTGCTTGA	-0.919
TAAGAAGAACATGAAACTGTTT	-0.283
TTTCCGTCTCAATTCCAGCTTA	-0.243
TTTTGCTTGAAGAATTTGCTTT	-0.308
TTTGCTTGAAGAATTTGCTTTT	-0.209
TTCCTGAGCTTCTTCTACCTCT	-0.111
TAATTCTCCGATCATCTCCAGC	-0.503
TTTAATGAAACTCTTCACTAGC	0.0596
TTCGTATTCGTTTTGCTTGAAG	-0.51
TAATGTGTGAAAGATGCTCTAA	0.0139

These sequences were tested against TIMM44 in the same assay as above. Details: shRNA.

Sequence	sensor-assay potency score (higher = more potent)
ATCTTCATCTCGAAGAACCGGT	-0.094
TTCTTGTTTGACATTATCTAGC	-0.514
TTGACATTATCTAGCAAGCCGG	-1.12
TTTACTGACTTCGTGAAGGCTC	0.133
TTCGTCATACTTCATCTTCATC	-1.59
TAGCTTCATAGCACCAGTCTTT	-0.701
TTGTTTGACATTATCTAGCAAG	-0.93
